Test results taken from PubChem BioAssay (NCI).
The panel holds about 79,000 compounds, 15% with a hit somewhere; the sample as a whole holds those more often. The source made the active and inactive calls. Cut-off read from the data, not from the text of the source: active = growth inhibition above about 70%; inactive = the rest.

Experiments:
[1] = NCI Yeast Anticancer Drug Screen. Data for the rad52 strain (AID 147);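 note: 0% = growth of vehicle-treated control cultures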; conditions: S. cerevisiae rad52 mutant growth inhibition, active compounds read high
Procedure, shortened: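 Read-out: growth inhibition versus vehicle-treated controls. Cells were a DNA repair-deficient yeast strain treated with compounds.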

[2] = NCI Yeast Anticancer Drug Screen. Data for the wt1 strain (AID 149);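 note: 0% = growth of vehicle-treated wt1 cultures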; conditions: S. cerevisiae wt1 strain (SPY 50644) growth inhibition, active compounds read high
Procedure, shortened: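 Readout: yeast growth inhibition, normalised to vehicle controls, in the wt1 strain exposed to test compounds.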

[3] = NCI Yeast Anticancer Drug Screen. Data for the rad50EPP+ strain (AID 151);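 note: 0% = growth of vehicle-treated control cultures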; conditions: S. cerevisiae rad50 mutant strain, active compounds read high
Procedure, shortened: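 Growth inhibition read against vehicle controls in rad50EPP+ yeast, a strain altered in DNA damage repair, after compound exposure.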

[4] = NCI Yeast Anticancer Drug Screen. Data for the mgt1 strain (AID 153); conditions: S. cerevisiae mgt1 mutant growth inhibition, active compounds read high
Procedure, shortened: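 mgt1 yeast grown with test compound; read-out is growth inhibition versus vehicle-treated cultures.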

[5] = NCI Yeast Anticancer Drug Screen. Data for the rad50 strain (AID 155);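 note: 0% = growth of vehicle-only cultures of the same strain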; conditions: S. cerevisiae rad50 strain growth inhibition, active compounds read high
Procedure, shortened: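 Compounds were tested on a yeast strain with an engineered DNA damage repair alteration; the reported value is growth inhibition normalised to vehicle treatment.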

[6] = NCI Yeast Anticancer Drug Screen. Data for the mec2-1 strain (AID 157); conditions: S. cerevisiae mec2-1 strain, active compounds read high
Procedure, shortened: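 Yeast mec2-1 mutant treated with compound. Readout: growth inhibition vs vehicle controls.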

[7] = NCI Yeast Anticancer Drug Screen. Data for the rad14 strain (AID 159);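 note: 0% = growth of vehicle-treated control cultures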; conditions: S. cerevisiae rad14 strain growth inhibition, active compounds read high
Procedure, shortened: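 Compound-treated yeast with a defined DNA-repair lesion; growth inhibition normalised to vehicle-treated cultures.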

[8] = NCI Yeast Anticancer Drug Screen. Data for the sgs1 mgt1 strain (AID 161);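 note: 0% = growth of cultures given vehicle only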; conditions: S. cerevisiae sgs1 mgt1 strain, active compounds read high
Procedure, shortened: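 Read-out: growth inhibition vs vehicle controls. Cells: mutant yeast strain deficient in DNA damage repair.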

[9] = NCI Yeast Anticancer Drug Screen. Data for the CLN2oe strain (AID 163);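 note: 0% = growth of vehicle-only control cultures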; conditions: S. cerevisiae CLN2oe strain, active compounds read high
Procedure, shortened: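 Read-out: yeast growth inhibition, expressed relative to vehicle-only controls. The strain bears an engineered cell-cycle alteration.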

[10] = NCI Yeast Anticancer Drug Screen. Data for the cln2 rad14 strain (AID 165);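 note: 0% = growth equal to vehicle treated cultures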; conditions: S. cerevisiae cln2 rad14 strain, active compounds read high
Procedure, shortened: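 cln2 rad14 yeast strain; compound exposure; growth inhibition read vs vehicle controls.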

[11] = NCI Yeast Anticancer Drug Screen. Data for the bub3 strain (AID 167); conditions: S. cerevisiae bub3 mutant strain, active compounds read high
Procedure, shortened: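 Growth of a checkpoint-deficient yeast mutant is measured after compound exposure. Values represent inhibition relative to vehicle.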

[12] = NCI Yeast Anticancer Drug Screen. Data for the wt2 strain (AID 169);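 note: 0% = growth of vehicle-treated yeast cultures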; conditions: S. cerevisiae wt2 strain growth inhibition, active compounds read high
Procedure, shortened: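 Read-out: growth inhibition versus vehicle-treated control cultures after compound exposure of the yeast strain.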

[13] = NCI Yeast Anticancer Drug Screen. Data for the mlh1 strain (AID 171);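 note: 0% = growth of vehicle-treated control cultures of the same strain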; conditions: S. cerevisiae mlh1 strain growth inhibition, active compounds read high
Procedure, shortened: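 Read-out: growth inhibition versus vehicle controls. Strain: engineered yeast with a defined DNA repair or cell cycle defect, compound-treated.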

[14] = NCI Yeast Anticancer Drug Screen. Data for the sgs1 strain (AID 173);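 note: 0% = growth of vehicle-only control cultures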; conditions: S. cerevisiae sgs1 mutant, active compounds read high
Procedure, shortened: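 Read-out: yeast growth inhibition relative to vehicle controls, following compound exposure of a strain with a defined DNA repair/cell cycle alteration.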

[15] = NCI Yeast Anticancer Drug Screen. Data for the mlh1 rad18 strain (AID 175); conditions: S. cerevisiae mlh1 rad18 strain growth inhibition, active compounds read high
Procedure, shortened: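 Yeast w/ defined DNA-repair lesions; compound exposure; growth vs vehicle controls → % inhibition.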

[16] = NCI Yeast Anticancer Drug Screen. Data for the rad18 strain (AID 177); conditions: S. cerevisiae rad18 mutant growth inhibition, active compounds read high
Procedure, shortened: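 Readout: growth inhibition vs vehicle controls. Cells: genetically altered yeast strain, DNA repair defect.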

[17] = at 5.0 µM (retest, dose inferred, filed as 0.5)
[18] = at 50.0 µM (retest, dose inferred, filed as 5.0)

Measured: growth inhibition

CCCCCCCCCCCC(O)S(=O)(=O)O (stereo not drawn)
active: [4]; at 100.0 µM 70% | [6]; at 100.0 µM 74% | [7]; at 100.0 µM 95% | [12]; at 100.0 µM 98% | [13]; at 100.0 µM 94% | [14]; at 100.0 µM 96% | [16]; at 100.0 µM 90%
inactive: [1]; at 1.2 µM 0% | [1]; at 3.7 µM 0% | [1]; at 11.0 µM -3% | [1]; at 33.0 µM 2% | [1]; at 100.0 µM 55% | [2]; at 1.2 µM -2% | [2]; at 3.7 µM -1% | [2]; at 11.0 µM -4% | [2]; at 33.0 µM 1% | [2]; at 100.0 µM 15% | [3]; at 1.2 µM 7% | [3]; at 3.7 µM 3% | [3]; at 11.0 µM 7% | [3]; at 33.0 µM 15% | [3]; at 100.0 µM 58% | [4]; at 1.2 µM -3% | [4]; at 3.7 µM 0% | [4]; at 11.0 µM -2% | [4]; at 33.0 µM -1% | [5]; at 1.2 µM 4% | [5]; at 3.7 µM 3% | [5]; [17] -13% | [5]; at 11.0 µM -2% | [5]; at 33.0 µM 2% | [5]; [18] 20% | [5]; at 50.0 µM -3.6% | [5]; at 100.0 µM 50% | [6]; at 1.2 µM -1% | [6]; at 3.7 µM 0% | [6]; [17] -17% | [6]; at 11.0 µM -2% | [6]; at 33.0 µM -1% | [6]; [18] -23% | [6]; at 50.0 µM 37.9% | [7]; at 1.2 µM 3% | [7]; at 3.7 µM 4% | [7]; at 11.0 µM 2% | [7]; at 33.0 µM 10% | [8]; [17] -10% | [8]; [18] 17% | [8]; at 50.0 µM 0.05% | [9]; at 1.2 µM -2% | [9]; at 3.7 µM -1% | [9]; at 11.0 µM -2% | [9]; at 33.0 µM -2% | [9]; at 100.0 µM 66% | [10]; [17] -5% | [10]; [18] 6% | [10]; at 50.0 µM -14.4% | [11]; at 1.2 µM 1% | [11]; at 3.7 µM -1% | [11]; [17] 0% | [11]; at 11.0 µM -2% | [11]; at 33.0 µM 0% | [11]; [18] 59% | [11]; at 50.0 µM 7.55% | [11]; at 100.0 µM 12% | [12]; at 1.2 µM -4% | [12]; at 3.7 µM -9% | [12]; at 11.0 µM -7% | [12]; at 33.0 µM -11% | [13]; at 1.2 µM 0% | [13]; at 3.7 µM 0% | [13]; at 11.0 µM -2% | [13]; at 33.0 µM 3% | [14]; at 1.2 µM 1% | [14]; at 3.7 µM -2% | [14]; at 11.0 µM -12% | [14]; at 33.0 µM 6% | [15]; [17] 7% | [15]; [18] 39% | [15]; at 50.0 µM 17.4% | [16]; at 1.2 µM 1% | [16]; at 3.7 µM 1% | [16]; at 11.0 µM -2% | [16]; at 33.0 µM -1%
